Compounds with a hit are over-represented: about 14% of the library has one in this group of screens.
Sm TGR block = blocks Schistosoma mansoni thioredoxin glutathione reductase. AID 485364. Q962Y6. purified TGR, DTNB reduction, TNB absorbance 405 nm. actives 3% (n = 360,000). Potency, µM (titrated, usually from 114 µM), actives largely listed as inhibitors; note: nearly all actives have a fitted effect of over 60% in size
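First, TGR (20 nM dispensed) and NADPH were mixed with compound. Second, a 15 min room-temperature incubation followed. Third, further NADPH and then DTNB were added to start the reaction. Finally, TNB absorbance was monitored kinetically.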
Pf growth 96h = inhibits malaria parasite growth, 96 h. P. falciparum luciferase reporter growth, 96 h. Potency, µM (highest dose often 28.7 µM), actives largely listed as inhibitors. actives 6.9% (n = 320,000). AID 504834
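Delayed-death screen, second-generation endpoint: infected erythrocytes, 2% hematocrit, 0.05% parasitemia final; 96 hours at 37 C, 5% CO2; luciferase detection reagent; luminescence decrease equals reduced growth.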
FBPA Giardia inh = Giardia lamblia aldolase inhibition; A8B2U2; purified Giardia FBPA; Potency, µM (doses to about 59.6 µM), usual class: inhibitors; actives 0.71% (n = 290,000); AID 2451; note: nearly all actives have a fitted effect of over 55% in size
Target sequence (A8B2U2 whole entry, looked up): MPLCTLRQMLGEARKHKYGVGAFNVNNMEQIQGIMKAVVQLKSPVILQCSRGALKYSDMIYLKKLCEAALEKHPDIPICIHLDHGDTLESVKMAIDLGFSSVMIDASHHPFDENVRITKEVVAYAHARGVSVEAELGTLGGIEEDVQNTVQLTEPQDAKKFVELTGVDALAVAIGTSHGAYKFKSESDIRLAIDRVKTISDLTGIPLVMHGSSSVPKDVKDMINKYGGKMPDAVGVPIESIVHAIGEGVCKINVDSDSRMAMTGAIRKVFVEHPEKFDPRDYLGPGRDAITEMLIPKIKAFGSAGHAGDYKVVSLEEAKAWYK
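Giardia FBPA (40 nM reagent) was preincubated 10 min at RT with compound (up to 57.5 uM final), then substrate plus GAPDH/TPI/NAD/arsenate coupling system with diaphorase/resazurin was added; resorufin fluorescence (525/598 nm) was read after 20 min.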
HCMV inh = blocks human cytomegalovirus replication; HFF cells, HCMV-luciferase reporter, 72 h; hits give low values; actives 4.5% (n = 410,000); AID 1259415; activity change, negative = inhibition, % at 57.5 µM; in the data active = activity change below about -60%; inconclusive = no clear call, values can overlap the other calls; inactive = above about -39%
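Luciferase read-out from HCMV-luciferase-infected HFFs (MOI 1 PFU/cell) 72 h post infection at 37C; compounds added after 16 h cell attachment; activity normalized between buffer-only basal and Salinomycin (10uM) inhibitor controls.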
Pf growth 48h = inhibits P. falciparum growth in the first generation, 48 h; P. falciparum luciferase growth in erythrocytes, 48 h; Potency, µM (series often up to 28.7 µM), usual class: inhibitors; actives 5.9% (n = 310,000); AID 504832
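Growth was read as firefly luciferase luminescence after a 48 h, 37 C, 5% CO2 exposure of compounds to reporter-bearing P. falciparum cultures (0.1% parasitemia, 2% hematocrit final) in Albumax-supplemented RPMI 1640.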
Numbers stand for hits; n = inactive; u = inconclusive; x = no result given; [ ] = remark or other dose. Unless noted, calls come from the whole dose curve; as a rule, active = well fitted curve in the direction sought with a large enough effect; inconclusive = small, poorly fitted or top-dose-only effect, or another doubt; inactive = no such curve, though single readings can be large; an effect the other way counts as inactive or inconclusive.

SMILES | Sm TGR block | Pf growth 96h | FBPA Giardia inh | HCMV inh | Pf growth 48h
CCN(CC(=O)N1CCN(C)CC1)S(=O)(=O)c1ccc(Cl)cc1 | n | 9.3µM | n | n | n
CC(C)(C)CC(C)(C)n1nnnc1N | x | x | x | n | x
O=C(Nc1ccncc1)Nc1ccc(Cl)cc1Cl | n | n | n | n | 1.65µM
COc1ccc(C(=O)c2ccc(Cl)c([N+](=O)[O-])c2)cc1 | u | n | n | -83.0 | n
COCCNC(=O)c1onc(CSc2nc3ccccc3[nH]2)c1C(=O)NCCOC | n | u | n | n | n
COc1cc(OC)cc(C(=O)NC(C(=O)Nc2ccc3c(c2)OCO3)C(C)C)c1 (centres undefined) | n | n | x | n | u
COc1ccccc1N1CCN(S(=O)(=O)c2c(C)sc3ncn(CC(=O)Nc4ccccc4F)c(=O)c23)CC1 | n | x | x | n | x
Cc1ccc(-c2noc(CCC(=O)NC3CCCC3)n2)cc1 | n | u | n | n | n
O=C(CN1C(=O)CCS(=O)(=O)c2ccccc21)NCc1ccc2c(c1)OCO2 | n | n | n | n | n
O=C(CCN1CCOCC1)Nc1ccc(Br)cc1C(=O)c1ccccc1 | 25µM | n | u | n | n
CSCCC(NC(=O)COc1ccccc1)C(=O)N(C)Cc1ccc(Cl)cc1Cl (centres undefined) | n | u | x | n | u
O=S(=O)(c1ccc(F)cc1)N1CCN(CC(O)COCc2cccs2)CC1 (centres undefined) | n | n | n | n | n
O=C(CN1C(=O)CCS(=O)(=O)c2ccccc21)Nc1ccc(Cl)cc1 | 50.1µM | u | n | n | n
CN(c1ccccc1)c1ccc(/C=C(\CCC(=O)O)c2nc3ccccc3s2)cc1[N+](=O)[O-] | n | n | n | n | n
Cc1c(Nc2cc(N3CCOCC3)c3nonc3c2[N+](=O)[O-])c(=O)n(-c2ccccc2)n1C | 18µM | u | n | x | n
CN1CCN(C(=O)C[C@H]2C[C@H]3c4cc(NC(=O)NC5CCCCC5)ccc4O[C@H]3[C@@H](CO)O2)CC1 | x | x | x | n | x
CCCCOC(=O)CSc1nnc(-c2ccc(C)cc2)o1 | n | x | x | n | x
CN(c1ccccc1)S(=O)(=O)c1nnc(NC(=O)C2CCCCC2)s1 | n | n | n | n | n
COc1ccc(/C=C/C(=O)c2c(O)cc(C)oc2=O)c(OC)c1 | n | n | n | n | n
COc1ccc(C[C@@H]2c3cc(OC)c(OC)cc3CC[N@+]2(C)CCC(=O)OCCCCCOC(=O)CC[N@@+]2(C)CCc3cc(OC)c(OC)cc3[C@H]2Cc2ccc(OC)c(OC)c2)cc1OC | x | n | n | x | n
O=C1c2ccccc2S(=O)(=O)N1Cc1cc(=O)n2ccsc2n1 | n | 13µM | n | n | u
CCS(=O)(=O)c1nc(S(=O)(=O)c2ccc(Cl)cc2)c(N2CCN(CCO)CC2)s1 | n | n | x | -66 | n
O=C1CSC(=S)N1Nc1ccccc1 | x | x | x | n | x
Cc1ccccc1NC(=O)C(C)Sc1nnc(-c2ccncc2)n1CC1CCCO1 (centres undefined) | n | n | n | n | u
Nc1cc(Cl)nc(N/N=C/c2ccc([N+](=O)[O-])cc2)n1 | n | 4.7µM | n | n | u
SMILES | Sm TGR block | Pf growth 96h | FBPA Giardia inh | HCMV inh | Pf growth 48h
CC(C)C[C@@H](COc1ccccc1)N1CCN(Cc2ccccc2)CCC1=O | n | u | n | -102.5 | u
Cc1ccc(NC(=O)COc2coc(CN3CCc4ccccc43)cc2=O)c(C)c1 | n | n | x | n | u
FCCCOc1ccc(-c2nccc(-c3ccccn3)n2)cc1 | n | n | n | n | n[0.00184 µM]
Cc1ccc(-c2nn(-c3ccccc3)cc2/C=N/NC(=O)c2ccncc2)o1 | n | n | n | u | n
COc1ccc(-c2nn(C)c3sc(C(=O)Nc4cc(OC)c(OC)c(OC)c4)cc23)cc1OC | n | x | x | -98 | x
CCOC(=O)N1CCC(N2Cc3cccc(C(=O)Nc4ccc(F)cc4)c3C2=O)CC1 | n | n | n | -102 | 3.3µM
COc1ccc(CCNC(=O)CCn2c(=O)c3ccccc3n(Cc3c(C)cc(C)cc3C)c2=O)cc1OC | n | x | x | n | x
CCOc1ccc(NC(=O)C2CCCN2S(=O)(=O)c2ccc(OCC)cc2)cc1 (centres undefined) | n | n | n | n | n
COC(=O)[C@@H]1CCCN1Cc1c(C(=O)N2CCCCC2)nc2c(C)cccn12 | u | 8.3µM | n | n | n
CCn1cc(C(=O)N(C)c2cc(C)ccc2C)c2cc(OC)c(OC)cc2c1=O | n | x | x | n | x
Cc1ccc(CNCC(O)(c2ccc(F)cc2)c2ccc(F)cc2)cc1 | n | 4.7µM | n | n | u
CCOC(=O)C1(c2ccccc2)CCN(CCC(C#N)(c2ccccc2)c2ccccc2)CC1 | x | 1.9µM | x | -86 | 1.9µM
O=C(Nc1ccccc1)c1cc2c(-c3ccccc3)nn(-c3ccccc3)c2s1 | n | x | x | n | x
COc1cc(OC)c(OC)cc1CCC(C)NCCC(c1ccccc1)c1ccccc1 (centres undefined) | n | 2.1µM | n | -60 | 4.1µM
O=C(Nc1ccccc1)c1ccc(OC(=O)c2ccccc2)cc1 | n | u | n | n | n
Cc1ccc(C)n1NC(=O)c1ccccc1[N+](=O)[O-] | x | n | n | n | n
Cc1ccccc1NC(=O)C(=O)NNC(=O)COc1ccc2ccccc2c1 | n | u | n | n | n
CCN(CC)CCn1c(=N)n(CC(O)COc2ccccc2C)c2ccccc21 (centres undefined) | n | x | x | -99.3 | x
COC(=O)/C=C1\OC(C)c2ccccc21 (centres undefined) | x | x | x | n | x
O=[N+]([O-])c1ccc(-[n+]2ccc3ccccc3c2)c([N+](=O)[O-])c1 | 1.8µM | u | x | n | u
Oc1c(CN2CCN(c3ccccn3)CC2)cc(Cl)c2cccnc12 | u | x | u | x | 2.3µM
O=c1ccc(-c2ccc(S(=O)(=O)N3CCN(c4cccc(Cl)c4)CC3)o2)n[nH]1 | n | u | x | n | n
COc1ccc(COc2cc(-c3cccc(OC)c3)nc3ccc(NC(=O)c4ccc(Cl)cc4)cc23)cc1 | n | 3.7µM | n | n | 2.1µM
O=C(CCN1CCN(Cc2ccccc2)CC1)NNC(=O)Nc1cccc(Cl)c1 | n | n | x | n | u
Cc1c(C(=O)O)oc2c1ccc1ccccc12 | n | x | n | n | n
SMILES | Sm TGR block | Pf growth 96h | FBPA Giardia inh | HCMV inh | Pf growth 48h
COc1ccc(NC(=O)C/C(C)=N/NC(=O)c2ccccn2)c(OC)c1 | n | 13µM | n | n | n
COc1ccc(NC(=O)N2c3ccc(OC)cc3[C@@H](NCc3cnc[nH]3)[C@H](C)[C@H]2c2ccccc2)cc1 | x | x | x | n | x
COC(=O)C1=C(c2ccc(-c3ccccc3)c(F)c2)C[C@@H]2CC[C@H]1N2C(=O)NC1Cc2ccccc2C1 | n | u | x | n | 9.3µM
Cc1ccc(CNCC(O)(c2ccccc2)c2ccc(F)cc2)cc1 (centres undefined) | n | n | n | n | u
COc1ccc(CCNc2nc(=S)[nH]c3cc(OC)c(OC)cc23)cc1OC | n | u | n | u | u
O=Cc1cccn1-c1c(C(=O)O)cnn1-c1ccccc1 | n | 10µM | n | n | n
O=C(CN1C(=O)CSc2ncccc21)Nc1cccc(Cl)c1 | n | n | n | n | 16.5µM
CC(C)Cn1c(N)c(C(=O)COC(=O)CC23CC4CC(CC(C4)C2)C3)c(=O)n(C)c1=O | n | u | n | -66.7 | x

High-throughput results deposited in PubChem by National Center for Advancing Translational Sciences (NCATS).
